In PubChem BioAssay (EPA / NIEHS) one finds outcome and AC50 data, which are given here for 17 compounds.

One may read the AC50 as the concentration giving half of the maximal activity seen.

Several values for one entry are separate records, joined by “and”; a condition that tells them apart may be missing. Equal entries are not always repeated. Records with an inconclusive call do not appear. More than one record can exist for a structure, and the calls need not agree. Activity calls are given as the source filed them. The calls were made as follows, unless noted: active = hit-call score of the fitted dose curve at least 0.9, where 1 is the maximum; inactive = score below 0.9.

Read-out in experiment [1]: Interleukin-8 (IL8), CXCL8 (gene 3576)
The experiment is described as follows: BSK_3C_IL8: BioMAP Diversity Plus: 3C Assay for Interleukin-8 (IL8) Biomarker Activity (AID 2283020). To be noted: primary human endothelial cells (HUVEC); actives raise or lower the signal. In outline: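 Human vascular endothelial cells (umbilical vein) in the 3C system; IL-8 level detected by ELISA at 24 h post-dose, with DMSO as baseline.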

Read-out in experiment [2]: Monokine induced gamma interferon (MIG), CXCL9 (gene 4283)
Nature of the experiment: BSK_3C_MIG: BioMAP Diversity Plus: 3C Assay for Monokine induced gamma interferon (MIG) Biomarker Activity (AID 2283021).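 As to AC50: MIG protein level measured by immunoassay in the treated endothelial cultures.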 To be noted: primary human endothelial cells (HUVEC); actives raise or lower the signal. In outline: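 After 24 h of treatment, human umbilical vein endothelial cultures (3C system) had their MIG biomarker level determined by ELISA, with DMSO serving as negative control.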

The target in experiment [3] is human Vitamin D Receptor (VDR), VDR (gene 7421) (UniProt P11473). The experiment is described as follows: ATG_VDR_TRANS: Attagene TRANS-FACTORIAL HepG2 Assay for human Vitamin D Receptor (VDR) (AID 2283022; active = hit-call score of the fitted dose curve at least 0.9, where 1 is the maximum). In outline:
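Multiplexed TRANS reporter in HepG2; 24 h treatment; reporter mRNA by RT-PCR plus capillary electrophoresis; upregulation scored relative to DMSO.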

A short description of experiment [4]: BSK_3C_SRB: Viability Assessment in the BioMAP Diversity Plus: 3C Assay (AID 2283023).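 Also: cells read 24 h after compound dosing; fitted both ways against DMSO so a hit may be signal rise or drop.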 To be noted: primary human endothelial cells (HUVEC). The method, boiled down:
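Overt cytotoxicity is gauged in parallel confluent HUVEC cultures by SRB total-protein staining at the time of biomarker measurement, 24 h after dosing. Gain or loss of signal is fitted versus DMSO.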

Read-out in experiment [5]: Matrix Metallopeptidase 1 (MMP1), MMP1 (gene 4312)
The experiment is described as follows: BSK_BE3C_MMP1: BioMAP Diversity Plus: BE3C Assay for Matrix Metallopeptidase 1 (MMP1) Biomarker Activity (AID 2283024). To be noted: primary human bronchial epithelial cells; actives raise or lower the signal. The method, boiled down: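 Dose cells, wait 24 h, run MMP1 ELISA; cells are human bronchial epithelial primaries. Both increases and decreases relative to DMSO counted.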

Read-out in experiment [6]: Pselectin, SELP (gene 6403)
Nature of the experiment: BSK_4H_Pselectin: BioMAP Diversity Plus: 4H Assay for Pselectin Biomarker Activity (AID 2283026). To be noted: primary human endothelial cells (HUVEC); actives raise or lower the signal. In outline: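 Human vascular endothelium from umbilical vein; P-selectin measured by ELISA at 24 h post-dose, with cytotoxicity checked by sulforhodamine B total-protein staining in parallel cultures (0.1% SRB after 10% TCA fixation, read at 560 nm).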

Experiment [7] is described as follows: BSK_4H_SRB: Viability Assessment in the BioMAP Diversity Plus: 4H Assay (AID 2283027).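 Also: cells exposed to compound for 24 h before staining.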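 As to AC50: curves fitted both ways versus DMSO so AC50 may be loss or gain.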 To be noted: primary human endothelial cells (HUVEC). In outline: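 Absorbance at 560 nm of SRB-stained total protein served as the viability read-out in confluent primary human umbilical vein endothelium 24 h after chemical treatment. Curves were fitted bidirectionally against DMSO as negative control.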

Experiment [8] can be described thus: BSK_BE3C_SRB: Viability Assessment in the BioMAP Diversity Plus: BE3C Assay (AID 2283028).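 Also: measured 24 h after chemical dosing.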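 As to AC50: fitted both ways so AC50 may mark signal gain or loss versus DMSO.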 To be noted: primary human bronchial epithelial cells. The method, boiled down: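 SRB total-protein staining (0.1%, after TCA fixation) of chemically dosed human bronchial epithelial primary cells at 24 h; DMSO serves as the negative control for bidirectional curve fitting.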

Read-out in experiment [9]: Thrombomodulin, THBD (gene 7056)
Nature of the experiment: BSK_3C_Thrombomodulin: BioMAP Diversity Plus: 3C Assay for Thrombomodulin Biomarker Activity (AID 2283029). To be noted: primary human endothelial cells (HUVEC); actives raise or lower the signal. In outline:
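Thrombomodulin ELISA, human primary HUVEC, 24 h post-dose; data fitted in both directions relative to DMSO.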

A short description of experiment [10]: BSK_3C_Vis: BioMAP Diversity Plus: 3C Assay for Morphology Visualization (AID 2283025).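 Also: fitted both ways so gain or loss versus DMSO counts.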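 As to AC50: light microscopy image of cell morphology used as background control; cells imaged 24 h after dosing.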 To be noted: primary human endothelial cells (HUVEC). The method, boiled down: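 Endothelial cells from human umbilical vein were treated with test chemicals for 24 h and inspected by light microscopy for changes in cell conformation.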

Chain of human Vitamin D Receptor (VDR), VDR (gene 7421) (P11473 whole entry, looked up): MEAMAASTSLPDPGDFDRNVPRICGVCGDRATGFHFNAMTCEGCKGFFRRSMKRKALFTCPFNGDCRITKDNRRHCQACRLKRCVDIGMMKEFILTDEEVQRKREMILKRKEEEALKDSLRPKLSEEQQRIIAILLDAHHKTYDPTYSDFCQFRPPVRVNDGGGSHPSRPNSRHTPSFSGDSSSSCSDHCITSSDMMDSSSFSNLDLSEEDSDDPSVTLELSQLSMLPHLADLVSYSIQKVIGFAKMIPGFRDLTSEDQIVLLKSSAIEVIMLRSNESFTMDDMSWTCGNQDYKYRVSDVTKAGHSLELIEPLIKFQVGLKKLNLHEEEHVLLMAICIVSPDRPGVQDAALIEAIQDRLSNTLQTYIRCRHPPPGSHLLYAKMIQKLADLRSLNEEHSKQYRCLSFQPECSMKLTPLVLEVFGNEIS

Take `O=S(=O)(OCC(F)F)C(F)(F)F`: the result in experiment [1], in experiment [2], in experiment [3], in [4], in experiment [5] and in experiment [6] was inactive. Moreover, the outcome in [7], in experiment [8] and in [9] was inactive.
Regarding `O=S(=O)(OCCOC(F)(F)F)C(F)(F)F`, the result in experiment [1], in experiment [2], in experiment [3], in experiment [4], in experiment [5] and in experiment [6] was inactive. In addition, the outcome in [7], in [8] and in experiment [9] was inactive.
As for `C=C(C)C(=O)OCC(F)(F)C(F)(F)C(F)(F)C(F)(F)C(F)(F)C(F)(F)C(F)(F)F`, the outcome in experiment [1], in experiment [2], in [3], in [4], in experiment [5] and in [6] was inactive. The outcome in experiment [7], in experiment [8] and in [9] was inactive. Also, in [5], the AC50 is 3.2 µM (active).
With `O=C(O)C=C(C(F)(F)F)C(F)(F)F`, the result in [1], in experiment [2], in experiment [3], in experiment [4], in experiment [5] and in experiment [7] was inactive. Moreover, the result in [8] and in experiment [9] was inactive. Moreover, in experiment [6], the AC50 was 22.4 µM (active) and 21.1 µM (active).
For `CCO[Si](CCC(F)(F)C(F)(F)C(F)(F)C(F)(F)C(F)(F)C(F)(F)F)(OCC)OCC`, the result in experiment [1], in [2], in experiment [3], in experiment [4], in experiment [5] and in [6] was inactive. The outcome in [7], in [8] and in [9] was inactive. The AC50 in experiment [9] was 0.638 µM (active).
In the case of `Oc1ccc(Nc2ccccc2)cc1`, the AC50 in experiment [1] was 0.0694 µM (active). Also, the result in [2], in [3], in [4], in [5], in experiment [10] and in experiment [6] was inactive. Besides, the outcome in experiment [7], in [8] and in [9] was inactive.
On to `FC(F)(Br)C(F)(F)C(F)(F)C(F)(F)C(F)(F)C(F)(F)Br`, for which the result in [1], in experiment [2], in [3], in experiment [4], in experiment [5] and in experiment [6] was inactive. In addition, the result in experiment [7], in experiment [8] and in experiment [9] was inactive.
For `CCCCNc1ccccc1`, the result in experiment [1], in experiment [2], in experiment [3], in experiment [4], in [5] and in [10] was inactive. The outcome in experiment [6], in [7], in [8] and in experiment [9] was inactive.
Consider `O=C(O)C(F)(F)C(F)(F)C(F)(F)C(F)(F)C(F)(F)C(F)(F)C(F)(F)C(F)(F)C(F)(F)C(F)(F)C(F)(F)C(F)(F)F`, for which the AC50 is 23.6 µM (active) and 8.82 µM (active) in experiment [1]; 21.7 µM (active) and 18 µM (active) in [7]; 0.928 µM (active) in experiment [9]. Also, the outcome in [2], in experiment [3], in experiment [4], in experiment [5], in experiment [6] and in experiment [8] was inactive. Also, in experiment [9], the result was inactive.
Turning to `FC(F)(F)C(F)(F)CNCC(F)(F)C(F)(F)F`, the AC50 in experiment [1] was 30 µM (active). Moreover, the result in experiment [1], in experiment [2], in [3], in experiment [5], in [6] and in [7] was inactive. The outcome in experiment [8] and in experiment [9] was inactive.
Consider `CC(=O)Nc1ccc(N=Nc2cc(C)ccc2O)cc1`, for which the outcome in experiment [1], in experiment [2], in [3], in experiment [4], in [7] and in experiment [8] was inactive. Moreover, the AC50 in experiment [5] was 24.7 µM (active); in experiment [10], 39.6 µM (active); in experiment [6] it was 15.2 µM (active); in experiment [9] it was 7.5 µM (active).
Turning to `C=C(C)C(=O)OCCC(F)(F)C(F)(F)C(F)(F)C(F)(F)C(F)(C(F)(F)F)C(F)(F)F`, the outcome in [1], in [2], in experiment [3], in experiment [4], in experiment [5] and in experiment [6] was inactive. Besides, the result in [7], in experiment [8] and in [9] was inactive.
As for `O=C(Cl)C(F)(F)C(F)(F)C(F)(F)C(F)(F)C(F)(F)C(F)(F)C(F)(F)C(F)(F)F`, the AC50 in experiment [1] was 41 µM (active); in [5], 50.8 µM (active) and 51.7 µM (active) and 52 µM (active); in experiment [7], 30 µM (active); in experiment [8], 58.5 µM (active) and 46.6 µM (active) and 47.3 µM (active). Besides, the outcome in [1], in experiment [2], in [3], in [6], in experiment [7] and in experiment [9] was inactive.
As to `CCCCCCCCC(F)(F)C(F)(F)C(F)(F)C(F)(F)C(F)(F)C(F)(F)F`, the outcome in experiment [1], in experiment [2], in experiment [3], in experiment [4], in experiment [5] and in experiment [6] was inactive. Also, the result in experiment [7], in experiment [8] and in [9] was inactive.
As to `OCCCC(F)(F)C(F)(F)C(F)(F)C(F)(F)C(F)(F)C(F)(F)C(F)(F)F`, the AC50 was 44.9 µM (active) and 47.6 µM (active) in experiment [1]; 49.2 µM (active) and 43.7 µM (active) in experiment [2]; 32.6 µM (active) and 45.2 µM (active) in [4]; 49.7 µM (active) and 48.3 µM (active) in [5]; 41.8 µM (active) in experiment [6]; 49.4 µM (active) and 48.3 µM (active) in [7]. Further, the AC50 in [8] was 49.1 µM (active) and 52.5 µM (active). Further, the result in [3], in [6] and in [9] was inactive.
Consider `CCCCOCCOCCOC(=O)CCCCC(=O)OCCOCCOCCCC`, for which the result in [1], in experiment [2], in experiment [3], in experiment [4], in experiment [5] and in experiment [10] was inactive. Moreover, the result in experiment [6], in [7], in [8] and in experiment [9] was inactive.
For the compound `O=C(O)C(F)(F)C(F)(F)C(F)(F)F`, the result in experiment [1], in [2], in experiment [3], in [4], in experiment [5] and in [6] was inactive. The outcome in experiment [7], in experiment [8] and in [9] was inactive.
